Common to all, as to assay: NCI-60 one-dose screen, 48 h (100 = growth as untreated, 0 = no growth, -100 = all killed)
Settings in all cases: 10 µM unless noted

In assay [1] the test system is DU-145 prostate.
In assay [2] the test system is K-562 leukemia.
Assay [3] has as its system MALME-3M melanoma.
In assay [4] the test system is MDA-MB-231 breast.
Assay [5] deals with RXF 393 renal.
Assay [6] deals with SF-268 CNS.
The subject of assay [7] is SF-295 CNS.
In assay [8] the test system is SF-539 CNS.
For assay [9], the system named is UACC-257 melanoma.
The subject of assay [10] is M14 melanoma.

About 83,000 compounds went through this panel and 20% of them were active in at least one assay; those are over-represented in the sample as a whole.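 48-hour exposure, single concentration, 96-well plates; percent growth endpoint where 0 means no net growth. Active: below 10.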 Unmarked numbers belong to inactive results. Activity calls are given as the source filed them.

Growth data for 14 compounds are collected here from PubChem BioAssay (NCI).

On to `O=C(Nc1ccc(-n2cc(-c3ccncc3)c(-c3ccc(Cl)c(O)c3)n2)cc1)c1cc(Cl)cc(Cl)c1`, for which the growth in [1] is 72.8%; in [2] it was 13.9%; in assay [3], 24.7%; in assay [4], 24.2%; in assay [5] it was -69% (active); in [6], 74.5%. The growth in [7] was -61.6% (active); in assay [8] it was 26%; in assay [9], 54.7%; in assay [10], -49.1% (active).
Take `CC(O)CN(CCO)CCN(CCO)CC(C)O` (stereo not given): the growth in [1] was 106%; in [2], 107%; in assay [3], 106%; in assay [4], 115%; in [5], 93%; in assay [6] it was 107%. Also, the growth in [7] is 94.2%; in assay [8] it was 94.8%; in [9] it was 108%; in [10], 106%.
For `O=C(Nc1cccc(Cn2c(=O)[nH]c3ccc(Oc4ncccn4)cc3c2=O)c1)c1cc(Cl)cc(Cl)c1`, the growth was 68% in [1]; 4.32% (active) in assay [2]; 30.5% in assay [3]; 39.3% in assay [4]; 31.9% in assay [5]; 69.1% in assay [6]. Also, the growth in [7] is 64.6%; in [8] it was 11.8%; in assay [9] it was 68.4%; in assay [10], 73%.
With `Cc1ccc(C(=O)Nc2ccc(CN3CCN(C)CC3)c(C(F)(F)F)c2)cc1C#Cc1cncc2ncccc12`, the growth is -88.1% (active) in assay [1]; -67.4% (active) in assay [2]; -88.9% (active) in assay [3]; -97% (active) in [4]; -95.7% (active) in assay [5]; -70.6% (active) in [6]. Further, the growth in assay [7] was 27.3%; in [8], -98.2% (active); in assay [9] it was -64% (active); in [10], -89.5% (active).
In the case of `c1ccc(Nc2ncc3c(n2)-c2cccn2CC3)cc1`, the growth in assay [1] was 99.4%; in assay [2], 96.6%; in assay [3] it was 95.1%; in assay [4] it was 80.8%; in assay [5], 97.8%; in [6] it was 85.8%. Further, the growth in assay [7] was 99.2%; in [8], 87.1%; in assay [9], 124%; in assay [10], 91.7%.
For the compound `CC1=C(C)C[C@]2(C(=O)O[C@H]3CCCC[C@@H]32)[S@](=O)C1`, the growth in assay [1] is 107%; in assay [2], 102%; in assay [3], 110%; in assay [4] it was 125%; in assay [5], 112%; in [6], 96.4%. Besides, the growth in assay [7] was 106%; in [8] it was 114%; in assay [9], 97.7%; in [10], 103%.
Take `CC(C)OCC1CO1` (stereo not given): the growth in assay [1] was 114%; in assay [2], 109%; in [3], 86.8%; in assay [4], 107%; in assay [5] it was 119%; in [6], 99.9%. Also, the growth in [7] was 78.2%; in assay [8] it was 95.1%; in [9], 102%; in assay [10], 102%.
Consider `O=C(/C=C1\C(=O)N(Cc2ccc([N+](=O)[O-])cc2)c2ccccc21)c1ccc(OCCN2CCCC2)cc1`, for which the growth was 42.9% in [1]; 1.78% (active) in assay [2]; 46.8% in [3]; 66.5% in [4]; 56.7% in assay [5]; 76.9% in assay [6]. Also, the growth in assay [7] is 95.6%; in [8] it was 67.6%; in assay [9] it was 88.4%; in [10], 70.2%.
In the case of `CC(=O)Nc1ccc(C(=O)/C=C/c2ccc(N(C)C)cc2)cc1`, the growth was 98.2% in [1]; 98.2% in assay [2]; 88.9% in assay [3]; 104% in [4]; 99.1% in assay [5]; 93.7% in assay [6]. The growth is 99% in [7], 106% in assay [8], 95.5% in assay [9] and 99.4% in [10].
As for `CCCCCCCCCCC1OC(C)CC(C)O1` (stereo not given), the growth in [1] is 104%; in assay [2], 86.5%; in [3], 98%; in assay [4] it was 115%; in assay [5], 103%; in assay [6], 96%. Further, the growth in assay [7] was 109%; in assay [8], 103%; in assay [9] it was 113%; in [10], 101%.
On to `Cc1ccccc1-n1c(C)nc2cc(NC(=O)c3ccc(Cl)cc3)ccc2c1=O`, for which the growth in assay [1] is 87.6%; in assay [2], 55.8%; in assay [3], 53.5%; in [4], 58.4%; in assay [5], 77.7%; in [6], 77.8%. Also, the growth in [7] is 59.7%; in [8], 58.2%; in assay [9] it was 59.7%; in assay [10] it was 68.7%.
Regarding `Oc1ccccc1\C=N/N=C/C=C/c1ccccc1`, the growth in assay [1] was 105%; in assay [2] it was 82.9%; in assay [3] it was 102%; in assay [4], 67.1%; in assay [5], 117%; in [6], 88.9%. The growth in [7] is 98.4%; in [8], 104%; in assay [9], 107%; in [10] it was 95.8%.
On to `O=c1c2c(c3ccccc3n1-c1ccccc1)NC(=S)NC2c1ccccc1` (stereo not given), for which the growth is 115% in assay [1]; 101% in assay [2]; 112% in [3]; 84.7% in [4]; 117% in assay [5]; 104% in assay [6]. In addition, the growth in assay [7] is 121%; in [8], 94.8%; in assay [9], 108%; in [10] it was 98.8%.
Regarding `CCOc1ccc(N(C)c2ccc(/C=C/C3=[N+](C)c4ccccc4C3(C)C)cc2)cc1`, the growth is -3.68% (active) in assay [1]; 8.09% (active) in assay [2]; -73.8% (active) in [3]; -56.2% (active) in assay [4]; 35.8% in [5]; -78.9% (active) in [6]. The growth in [7] was -2.2% (active); in assay [8], 30.5%; in assay [9], -16.4% (active); in assay [10], 6.52% (active).
